Measurements published in the supplement of paper PMC6522484.
± gives the standard deviation of the averaged measurements.

Legend:
DLD1 [1] = test: cell viability (CellTiter-Glo) relative to plate median (fraction of plate median); higher = more viable cells; conditions: 5 µM; treatment time 24 h; reporter: 7TFP
Method in brief: (§1)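 Stable lentiviral TCF/Wnt firefly luciferase reporters (7TFP or TCF4/Wnt) were present in the colorectal cancer cell lines used. These cells received library compounds at a final 5 µM for 24 h, and parallel plates were read for firefly luciferase or CellTiterGlo luminescence. Each well was normalised to the plate median, and the value reported is the mean of two independent replicates.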

HCT116 = test: as above; conditions: 5 µM; treatment time 24 h; reporter: TCF4/Wnt
Method in brief: as §1

SW480 [2] = test: as above; conditions: 5 µM; treatment time 24 h; reporter: 7TFP
Method in brief: as §1

DLD1 [3] = test: TCF/Wnt firefly luciferase reporter signal relative to plate median (fraction of plate median); higher = higher Wnt reporter signal; conditions: 5 µM; treatment time 24 h; reporter: 7TFP
Method in brief: as §1

SW480 [4] = test: as above; conditions: 5 µM; treatment time 24 h; reporter: 7TFP
Method in brief: as §1

Question: What does the source list for `COC(=O)Nc1nc2cc([S+]([O-])c3ccccc3)ccc2[nH]1` (stereo not given)?
Answer: cell viability (DLD1 [1]): 0.921 ± 0.093; cell viability (HCT116): 0.869 ± 0.054; cell viability (SW480 [2]): 1.01 ± 0.08; TCF/Wnt firefly luciferase reporter signal (DLD1 [3]): 0.983 ± 0.052; TCF/Wnt firefly luciferase reporter signal (SW480 [4]): 0.885 ± 0.12

Question: With `C[C@H]1O[C@@H](O[C@H]2[C@@H](O)C[C@H](O[C@H]3[C@@H](O)C[C@H](O[C@H]4CC[C@@]5(C)[C@H](CC[C@@H]6[C@@H]5C[C@@H](O)[C@]5(C)[C@@H](C7=CC(=O)OC7)CC[C@]65O)C4)O[C@@H]3C)O[C@@H]2C)C[C@H](O)[C@@H]1O` as the compound, how does the cell viability (DLD1 [1]) read?
Answer: The cell viability was 0.838 ± 0.068.

Question: What about the cell viability (HCT116) of the same compound?
Answer: The cell viability was 0.282 ± 0.23.

Question: What about the cell viability (SW480 [2]) of the same compound?
Answer: Its cell viability is 0.855 ± 0.053.

Question: And the “TCF/Wnt firefly luciferase reporter signal” value (DLD1 [3])?
Answer: Its value is 0.151 ± 0.15.

Question: What about the “TCF/Wnt firefly luciferase reporter signal” value (SW480 [4]) of the same compound?
Answer: The value was 0.221 ± 0.094.

Question: For `CCOc1ccc(C(=O)c2cc(O)c(OC)c(OC)c2O)cc1`, which cell viability (DLD1 [1]) is on record?
Answer: The cell viability was 0.982 ± 0.054.

Question: What about the cell viability (HCT116) of the same compound?
Answer: Its cell viability is 0.925 ± 0.11.

Question: What about the cell viability (SW480 [2]) of the same compound?
Answer: Its cell viability is 0.9935 ± 0.0021.

Question: And the “TCF/Wnt firefly luciferase reporter signal” value (DLD1 [3])?
Answer: Its value is 1.09.

Question: And the “TCF/Wnt firefly luciferase reporter signal” value (SW480 [4])?
Answer: Its value is 0.948 ± 0.062.

Question: How did the cell viability (DLD1 [1]) turn out when `COc1ccc2c(c1)OC[C@@H](Cc1ccc(OC)c(OC)c1)[C@H]2O` was run?
Answer: The cell viability was 1.09 ± 0.078.

Question: What about the cell viability (HCT116) of the same compound?
Answer: Its cell viability is 1.06 ± 0.11.

Question: What about the cell viability (SW480 [2]) of the same compound?
Answer: The cell viability was 0.993 ± 0.095.

Question: What about the “TCF/Wnt firefly luciferase reporter signal” value (DLD1 [3]) of the same compound?
Answer: The value was 0.944 ± 0.011.

Question: And the “TCF/Wnt firefly luciferase reporter signal” value (SW480 [4])?
Answer: Its value is 0.94 ± 0.018.

Question: With `COc1ccc(-c2coc3cc(OC)cc(OC)c3c2=O)cc1` as the compound, how does the cell viability (DLD1 [1]) read?
Answer: Its cell viability is 1.03 ± 0.086.

Question: What about the cell viability (HCT116) of the same compound?
Answer: Its cell viability is 1.04.

Question: And the cell viability (SW480 [2])?
Answer: The cell viability was 1.035 ± 0.0071.

Question: And the “TCF/Wnt firefly luciferase reporter signal” value (DLD1 [3])?
Answer: The value was 0.963 ± 0.11.

Question: What about the “TCF/Wnt firefly luciferase reporter signal” value (SW480 [4]) of the same compound?
Answer: The value was 1.04 ± 0.028.

Question: How did the cell viability (DLD1 [1]) turn out when `CC[C@@H](C(=O)[C@@H](C)[C@@H](O)[C@H](C)CCc1ccc(C)c(O)c1C(=O)O)[C@H]1O[C@](CC)([C@H]2CC[C@](O)(CC)[C@H](C)O2)C[C@@H]1C` was run?
Answer: The cell viability was 0.985 ± 0.013.

Question: What about the cell viability (HCT116) of the same compound?
Answer: Its cell viability is 1.03 ± 0.098.

Question: And the cell viability (SW480 [2])?
Answer: The cell viability was 1.02 ± 0.014.

Question: And the “TCF/Wnt firefly luciferase reporter signal” value (DLD1 [3])?
Answer: Its value is 1.23 ± 0.099.

Question: What about the “TCF/Wnt firefly luciferase reporter signal” value (SW480 [4]) of the same compound?
Answer: Its value is 1.03 ± 0.12.

Question: With `C=C1CC[C@H](O)C/C1=C/C=C1\CCC[C@]2(C)[C@@H]([C@H](C)/C=C/[C@H](C)C(C)C)CC[C@@H]12` as the compound, how does the cell viability (DLD1 [1]) read?
Answer: The cell viability was 0.982 ± 0.054.

Question: And the cell viability (HCT116)?
Answer: The cell viability was 0.995 ± 0.11.

Question: What about the cell viability (SW480 [2]) of the same compound?
Answer: The cell viability was 0.954 ± 0.016.

Question: What about the “TCF/Wnt firefly luciferase reporter signal” value (DLD1 [3]) of the same compound?
Answer: The value was 1.07 ± 0.16.

Question: What about the “TCF/Wnt firefly luciferase reporter signal” value (SW480 [4]) of the same compound?
Answer: The value was 1.09 ± 0.014.

Question: What does the source list for `CC(=O)NS(=O)(=O)c1ccc(NC(=O)c2ccccc2C(=O)O)cc1`?
Answer: cell viability (DLD1 [1]): 0.946 ± 0.047; cell viability (HCT116): 0.905 ± 0.13; cell viability (SW480 [2]): 0.93 ± 0.035; TCF/Wnt firefly luciferase reporter signal (DLD1 [3]): 1.04 ± 0.057; TCF/Wnt firefly luciferase reporter signal (SW480 [4]): 1.1 ± 0.042

Question: `O=c1oc2ccccc2c(O)c1Cc1c(O)c2ccccc2oc1=O` was tested. Which cell viability (DLD1 [1]) did it give?
Answer: The cell viability was 0.959 ± 0.037.

Question: What about the cell viability (HCT116) of the same compound?
Answer: The cell viability was 0.979 ± 0.044.

Question: What about the cell viability (SW480 [2]) of the same compound?
Answer: The cell viability was 1.01 ± 0.028.

Question: And the “TCF/Wnt firefly luciferase reporter signal” value (DLD1 [3])?
Answer: Its value is 1.18 ± 0.021.

Question: And the “TCF/Wnt firefly luciferase reporter signal” value (SW480 [4])?
Answer: The value was 1.08 ± 0.05.

Question: `C[C@@H]1C/C=C2\SC[C@@H](NC(=O)c3coc(n3)C[C@H](O)C[C@H](O)/C=C/C=C/CNC2=O)C(=O)O1` [Griseoviridin] was tested. Which cell viability (DLD1 [1]) did it give?
Answer: The cell viability was 0.995 ± 0.021.

Question: What about the cell viability (HCT116) of the same compound?
Answer: Its cell viability is 1.04 ± 0.05.

Question: And the cell viability (SW480 [2])?
Answer: The cell viability was 1.01 ± 0.021.

Question: What about the “TCF/Wnt firefly luciferase reporter signal” value (DLD1 [3]) of the same compound?
Answer: Its value is 0.873 ± 0.12.

Question: What about the “TCF/Wnt firefly luciferase reporter signal” value (SW480 [4]) of the same compound?
Answer: The value was 0.957 ± 0.034.

Question: Which cell viability (DLD1 [1]) does the source give for `COc1ccc2[nH]c([S+]([O-])Cc3ncc(C)c(OC)c3C)nc2c1` (stereo not given) here?
Answer: Its cell viability is 0.971 ± 0.084.

Question: What about the cell viability (HCT116) of the same compound?
Answer: The cell viability was 1.01 ± 0.048.

Question: And the cell viability (SW480 [2])?
Answer: The cell viability was 0.978 ± 0.06.

Question: And the “TCF/Wnt firefly luciferase reporter signal” value (DLD1 [3])?
Answer: The value was 1.09 ± 0.05.

Question: And the “TCF/Wnt firefly luciferase reporter signal” value (SW480 [4])?
Answer: Its value is 1.06 ± 0.11.

Question: Which cell viability (DLD1 [1]) does the source give for `NC(=O)NO` here?
Answer: The cell viability was 1.06 ± 0.09.

Question: What about the cell viability (HCT116) of the same compound?
Answer: Its cell viability is 1.05 ± 0.042.

Question: What about the cell viability (SW480 [2]) of the same compound?
Answer: The cell viability was 1.09 ± 0.028.

Question: And the “TCF/Wnt firefly luciferase reporter signal” value (DLD1 [3])?
Answer: Its value is 1.03 ± 0.11.

Question: And the “TCF/Wnt firefly luciferase reporter signal” value (SW480 [4])?
Answer: Its value is 1.03 ± 0.12.

Question: What does the source list for `CC(=O)O[C@@H]1c2c(ccc3ccc(=O)oc23)OC(C)(C)[C@@H]1OC(=O)CC(C)C`?
Answer: cell viability (DLD1 [1]): 0.979 ± 0.044; cell viability (HCT116): 1.02 ± 0.029; cell viability (SW480 [2]): 0.931 ± 0.059; TCF/Wnt firefly luciferase reporter signal (DLD1 [3]): 0.875 ± 0.066; TCF/Wnt firefly luciferase reporter signal (SW480 [4]): 0.959 ± 0.054

Question: `COc1c(O)cccc1O` was tested. Which cell viability (DLD1 [1]) did it give?
Answer: The cell viability was 0.99 ± 0.042.

Question: And the cell viability (HCT116)?
Answer: Its cell viability is 0.962 ± 0.17.

Question: And the cell viability (SW480 [2])?
Answer: Its cell viability is 1.01.

Question: What about the “TCF/Wnt firefly luciferase reporter signal” value (DLD1 [3]) of the same compound?
Answer: Its value is 1.16 ± 0.05.

Question: And the “TCF/Wnt firefly luciferase reporter signal” value (SW480 [4])?
Answer: Its value is 1.06 ± 0.021.
